Screening results from PubChem.
KB-3-1 cytotox – KB-3-1 parental cell cytotoxicity; Potency, µM (top dose mostly 46.1 µM), most hits filed as cytotoxic; AID 1347075; KB-3-1 viability, CellTiter-Glo ATP luminescence, 72 h; 400,000 tested, 1.4% active; further: nearly all actives have a fitted effect of over 60% in size
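KB-3-1 cells, DMEM (no phenol red) + 10% FBS; compound by pin transfer, 72 h, 37 °C. Readout: CellTiter-Glo luminescence after 10 min. Data normalized, curve-fitted.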
hERG WT inh – KCNH2 (human, wildtype) channel inhibition; Q12809; U2OS, BacMam KCNH2, thallium flux FluxOr; hits give low values; activity change, % at 1.84 µM; 340,000 tested, 0.37% active; AID 720551;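 active means maximum activity change below -70%; inconclusive means maximum activity change between -70% and -50%; inactive means maximum activity change above -50%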
Target sequence (Q12809 whole entry, looked up): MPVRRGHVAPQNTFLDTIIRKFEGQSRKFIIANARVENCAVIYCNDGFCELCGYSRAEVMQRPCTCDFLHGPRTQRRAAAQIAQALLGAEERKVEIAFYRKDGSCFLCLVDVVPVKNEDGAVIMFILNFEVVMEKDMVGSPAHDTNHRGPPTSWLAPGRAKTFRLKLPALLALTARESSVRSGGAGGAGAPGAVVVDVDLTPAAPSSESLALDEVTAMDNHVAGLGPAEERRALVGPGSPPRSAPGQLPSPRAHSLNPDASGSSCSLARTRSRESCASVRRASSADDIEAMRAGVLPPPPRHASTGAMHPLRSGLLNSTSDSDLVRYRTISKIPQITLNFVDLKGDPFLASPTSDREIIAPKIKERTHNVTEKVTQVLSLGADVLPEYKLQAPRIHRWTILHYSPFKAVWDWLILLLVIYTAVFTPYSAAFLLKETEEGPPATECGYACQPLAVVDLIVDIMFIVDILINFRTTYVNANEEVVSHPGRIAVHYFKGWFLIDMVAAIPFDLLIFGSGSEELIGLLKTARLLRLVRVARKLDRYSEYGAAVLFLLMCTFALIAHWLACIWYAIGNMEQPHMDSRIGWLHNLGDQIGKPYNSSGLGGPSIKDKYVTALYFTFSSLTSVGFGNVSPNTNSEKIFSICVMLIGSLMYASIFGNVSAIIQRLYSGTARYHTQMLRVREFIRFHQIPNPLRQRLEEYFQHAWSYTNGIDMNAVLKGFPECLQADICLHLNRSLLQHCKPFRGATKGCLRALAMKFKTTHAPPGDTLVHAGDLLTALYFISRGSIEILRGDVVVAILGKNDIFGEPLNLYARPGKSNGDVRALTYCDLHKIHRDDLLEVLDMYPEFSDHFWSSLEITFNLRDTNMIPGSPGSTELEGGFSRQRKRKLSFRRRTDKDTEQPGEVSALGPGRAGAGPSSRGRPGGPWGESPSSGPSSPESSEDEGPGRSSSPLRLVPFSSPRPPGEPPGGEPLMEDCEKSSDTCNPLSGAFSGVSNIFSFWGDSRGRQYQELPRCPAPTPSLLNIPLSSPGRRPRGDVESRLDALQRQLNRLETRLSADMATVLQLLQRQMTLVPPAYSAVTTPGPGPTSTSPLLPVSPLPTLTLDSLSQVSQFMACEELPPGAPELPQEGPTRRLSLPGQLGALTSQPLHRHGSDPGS
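U2OS cells were transduced with wild-type KCNH2 virus (2.03 x 10^8 / mL) for 4 h at room temperature, then cultured overnight at 37 C. Thallium flux was read with FluxOr dye. Rate constants were normalized to DMSO controls.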
MCF10A rereplic – DNA re-replication induction in MCF 10a cells | MCF 10A DNA re-replication, Hoechst nuclear intensity, 48 h | Potency, µM (titrated, usually from 46.1 µM), actives largely listed as activators | 350,000 tested, 2.9% active | AID 624296; further: nearly all actives have a fitted effect of over 50% in size
KB-V1 cytotox – kills drug-selected multidrug resistant KB-V1 cells | KB-V1 MDR cells viability, CellTiter-Glo, 72 h | Potency, µM (doses to about 46.1 µM), usual class: cytotoxic | 400,000 tested, 3.4% active | AID 1347076; further: nearly all actives have a fitted effect of over 60% in size
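Cells of the MDR subline KB-V1 are plated, dosed with compound at multiple concentrations, and incubated 72 h at 37 degrees C; CellTiter-Glo is then added and luminescence read after 10 min.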
SW480 rerep – inducers of DNA re-replication in SW480 colon cancer cells; SW480 DNA re-replication, Hoechst DNA content imaging, 48 h; Potency, µM (titrated, usually from 46.1 µM), actives largely listed as activators; 340,000 tested, 1.8% active; further: nearly all actives have a fitted effect of over 55% in size
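Compounds, transferred as 23 nL by pin tool, were incubated with cells for 48 hr; DNA content per nucleus was then quantified by Hoechst staining and fluorescence plate imaging.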
KCNH2 3.1 block – blocks the human KCNH2 3.1 channel isoform; U2OS KCNH2 3.1, thallium flux FluxOr; hits give low values; activity change, % (tested at about 1.8 µM); 340,000 tested, 0.95% active; AID 720553;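 active means maximum activity change below -70%; inconclusive means maximum activity change from -70% to -50%; inactive means maximum activity change above -50%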;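 further: thallium influx rate constant from kinetic fluorescence after stimulation buffer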
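Steps: virus added to U2OS suspension (4 h, RT, dark); medium with 10% FBS added, cells plated, 37 C overnight; FluxOr/Red40 loading buffer 45 min RT; stimulation buffer, 2 min kinetic read; rate constant normalized.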
A number is an active result; – = inactive; ? = inconclusive; · = no result given; ! = not confirmed by another sample; [ ] = dose if it differs, or a comment. A selection: hits, their analogues and other compounds. The true share with any hit is near 7.6%. Unless noted, the call rests on the fitted dose curve; in most records, active means well fitted curve in the direction sought with a large enough effect; inconclusive means small, poorly fitted or top-dose-only effect, or another doubt; inactive means no such curve, though single readings can be large; an effect the other way counts as inactive or inconclusive.

SMILES | KB-3-1 cytotox | hERG WT inh | MCF10A rereplic | KB-V1 cytotox | SW480 rerep | KCNH2 3.1 block
Cc1noc(/C=C/N(C)C)c1S(=O)(=O)N1CCN(c2ccccc2)CC1 | – | – | ? | – | – | –
CCCCc1c(-c2ccccc2OC)ncn1CCc1cccc(OC)c1 | ? | · | · | 11.6µM | · | ·
CCCN1CCN(CCCNC(=O)c2ccc3c(c2)sc2nc(-c4ccc(OCC)cc4)cn23)CC1 | 18µM | · | · | ? | · | ·
COc1cc(CNCCc2ccc(S(N)(=O)=O)cc2)ccc1OCc1ccc(Cl)cc1 | ? | – | 13µM | ? | ? | -109
COc1ccc(NS(=O)(=O)c2cc([N+](=O)[O-])ccc2NN=Cc2ccccc2OCC(=O)O)cc1 | – | – | 21µM | – | ? | –
CC(C)c1ccc(-n2nc3ccc(N)cc3n2)cc1 | – | – | 23µM | – | 23µM | –
Cc1ccc(-c2cc(C(F)(F)F)n3nc(C(=O)N4CCN5CCCC5C4)cc3n2)cc1 (centres undefined) | – | – | ? | – | ? | –
COc1cccc(C(=O)Cn2c(=N)n(C)c3ccccc32)c1 | 10µM | – | – | – | – | –
C(=C\c1ccncc1)/c1ccncc1 | – | – | – | – | – | –
CC1CCc2cc(F)ccc2N1C(=O)CSc1nnc2c(n1)[nH]c1ccc(F)cc12 (centres undefined) | – | – | – | 20.6µM | – | –
CCOc1ccccc1N(CC(=O)Nc1ccccc1F)S(=O)(=O)c1ccccc1 | – | – | 0.58µM | ? | ? | –
COC(=O)c1sccc1NC(=O)CN(C)NS(=O)(=O)c1ccc(Cl)cc1 | – | – | ? | ? | ? | –
O=C(c1ccc(C(F)(F)F)cc1)N1CCN(c2ccc(N3CCOCC3)nn2)CC1 | – | – | – | 16.4µM | – | –
CC1CCC2C(C1)Nc1c(C(=O)O)cccc1C2(C)C (centres undefined) | – | – | – | – | – | –
Cc1cc(=O)n2[nH]cc(-c3ccccc3)c2n1 | – | – | – | – | – | –
CCc1n[nH]c(=S)n1/N=C/C(C)=C\c1ccccc1 | ? | – | – | 7.3µM | – | –
Cc1ccc(CN2CCN(Cc3ccc4cccc(F)c4n3)CC2CCO)cc1 (centres undefined) | – | – | ? | – | ? | –
COc1ccc(Cc2nnc(SCC(=O)Nc3ccc(N4CCOCC4)cc3)n2C)cc1 | – | – | – | – | – | –
COCCN(CC1CCCN(C2Cc3ccccc3C2)C1)C(=O)CCC(N)=O (centres undefined) | – | – | ? | – | – | -127.1
COc1ccccc1CNS(=O)(=O)c1cc(-c2cc(C)no2)ccc1C(C)C | ? | – | – | ? | – | –
CC(C)c1nnc(NC(=O)C2CCN(c3cnccn3)CC2)s1 | – | – | – | 23µM | – | –
COc1ccc(C(=O)NCCc2csc(-c3ccc(Cl)cc3)n2)c(OC)c1 | – | · | · | – | · | ·
Cc1ccc(Nc2nc(CSc3nnnn3-c3ccccc3)cs2)cc1 | ? | – | – | 14.6µM | – | –
N#Cc1c[nH]n2c(NC3CCCC3)c(-c3cccc(Br)c3)nc12 | – | · | · | – | · | ·
Cc1nc2c3cc(F)ccc3n(Cc3ccccc3)c2s1 | 16µM | – | – | ? | ? | –
CCN(CC)S(=O)(=O)c1cccc(C(=O)Nc2ccc(C#N)cc2)c1 | ? | – | – | – | – | -76
CC1(C(=O)Nc2ccc3c(c2)OCO3)Cc2c(-c3ccc4c(c3)OCO4)ccnc2O1 (centres undefined) | 5.2µM | · | · | ? | · | ·
